The source of these data is the supplement of paper PMC11219838.

This experiment deals with Ditylenchus dipsaci. Description: proportion of mobile D. dipsaci (mixed stage) relative to DMSO control (fraction of DMSO control); higher = more viable, less nematicidal, active = 0.86 or less; extreme values may be limits of the assay. Conditions: 60 µM; 5 days; temperature: 20 °C. The essentials: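 The worms, D. dipsaci raised on pea plants in Gamborg B-5 agar, were recovered through a filter funnel into water. Each well of a 96-well plate then held about 20 of them in distilled water plus pinned compound at 60 µM final (0.6% v/v DMSO), and the sealed plates were shaken at 200 rpm at 20 °C for 5 days. Following addition of 2 µL 1 M NaOH, mobile worms were counted by microscopy, and mobility was expressed against DMSO controls as the average of two biological replicates.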
With `CC1CCN(C(=O)CSc2nnc(-c3cccc(Cl)c3)o2)CC1`, the “proportion of mobile D. dipsaci” value was 1 (inactive). For the compound `COc1ccc(C(=O)CSc2nnc(-c3cccc4ccccc34)o2)cc1`, the “proportion of mobile D. dipsaci” value was 1 (inactive).

In the case of `Cc1ccc(-c2noc(COc3ccc(Br)cc3)n2)cc1`, the “proportion of mobile D. dipsaci” value is 1 (inactive). Then `O=C(c1ccccc1-c1nc(-c2ccc(F)cc2)no1)N1CCCC1`, with 1 (inactive).

For the compound `Cc1nc(CSc2nnc(-c3ccc(Cl)cc3)o2)cs1`, the “proportion of mobile D. dipsaci” value was 1 (inactive).

For `CC(C)Oc1ccc(-c2nc(-c3ccccc3)no2)cc1`, the “proportion of mobile D. dipsaci” value was 1 (inactive).

On to `Cc1ccc(-c2noc(-c3ccccc3OCC(N)=O)n2)cc1`, for which the “proportion of mobile D. dipsaci” value is 1 (inactive). Then `CC(C)(C)c1ccc(OCc2nc(-c3ccncc3)no2)c(Br)c1`, with 1 (inactive); and `COC(=O)c1ccc(CSc2nnc(-c3cccnc3)o2)cc1`, with 1 (inactive). Regarding `O=C(CSc1nnc(-c2ccncc2)o1)Nc1cccc(Cl)c1Cl`, the “proportion of mobile D. dipsaci” value is 1 (inactive). Turning to `COc1cccc(NC(=O)CSc2nnc(-c3ccc(Br)cc3)o2)c1`, the “proportion of mobile D. dipsaci” value was 1 (inactive). Turning to `CCCC(=O)Nc1ccccc1-c1nc(-c2cccnc2)no1`, the “proportion of mobile D. dipsaci” value was 1 (inactive). With `COc1nc2ccc(C)cc2cc1-c1noc(-c2cccnc2)n1`, the “proportion of mobile D. dipsaci” value is 1 (inactive).

Turning to `COc1cccc(-c2noc(-c3cc(C)ccc3C)n2)c1`, the “proportion of mobile D. dipsaci” value was 1 (inactive). Under `COc1ccc(-c2noc(COc3ccc(F)cc3)n2)cc1` stands 1 (inactive); under `COC(=O)c1ccc(CSc2nnc(-c3ccc(OC)cc3)o2)cc1`, 1 (inactive); under `COc1cccc(-c2nc(-c3ccccc3)no2)c1`, 1 (inactive). With `CCOc1nc(-c2ccc(C)cc2)ccc1-c1noc(-c2cccnc2)n1`, the “proportion of mobile D. dipsaci” value is 1 (inactive). On to `COc1ccc(Cl)cc1-c1nc(-c2ccc3c(c2)OCO3)no1`, for which the “proportion of mobile D. dipsaci” value was 1 (inactive). Then `Clc1ccc(OCc2nc(-c3ccccn3)no2)c(Br)c1`, with 1 (inactive); and `COc1nc(C)ccc1-c1noc(-c2ccc(C(C)(C)C)cc2)n1`, with 1 (inactive); and `CC(Oc1ccc(Br)cc1)c1nc(-c2ccncc2)no1` (centres undefined), with 1 (inactive).

For `COc1nc(C)ccc1-c1noc(-c2ccccc2Br)n1`, the “proportion of mobile D. dipsaci” value was 1 (inactive). Under `CCNC(=O)c1ccccc1-c1nc(-c2ccc(OC)cc2)no1` stands 1 (inactive); under `Cc1ccc(-c2noc(COc3ccccc3C)n2)cc1`, 1 (inactive); under `CCC(=O)Nc1ccccc1-c1nc(-c2ccccn2)no1`, 1 (inactive). On to `Cc1ccc(OC(C)c2nc(-c3ccc4c(c3)OCO4)no2)cc1C` (centres undefined), for which the “proportion of mobile D. dipsaci” value was 1 (inactive). For the compound `Cc1ccccc1OCc1nc(-c2cccc(C(F)(F)F)c2)no1`, the “proportion of mobile D. dipsaci” value was 1 (inactive). `COc1ccccc1NC(=O)c1ccccc1-c1nc(-c2ccc(Cl)cc2)no1`: the “proportion of mobile D. dipsaci” value was 1 (inactive). Then `C=CCOc1ccc(-c2nc(-c3cccnc3)no2)cc1`, with 0.5 (active). Under `N#Cc1ccc(OCc2nc(-c3ccc(Br)o3)no2)cc1` stands 1 (inactive); under `Cc1ccc(-c2noc(-c3cccc(Br)c3)n2)cc1`, 1 (inactive). Then `CCCc1ccc(-c2ccc(-c3nc(-c4ccccn4)no3)cc2)cc1`, with 1 (inactive); and `Cc1ccc(SC(C)c2nc(-c3ccncc3)no2)cc1` (centres undefined), with 1 (inactive).

As for `COc1ccc(-c2noc(COc3ccc(Br)cc3)n2)cc1`, the “proportion of mobile D. dipsaci” value is 1 (inactive). Then `COc1ccc(NC(=O)c2ccccc2-c2nc(-c3ccccc3C)no2)cc1`, with 1 (inactive); and `c1ccc(-c2noc(COc3cccc4ccccc34)n2)nc1`, with 1 (inactive). Then `COc1ccc(-c2nnc(SCC(=O)Nc3ccccc3C(C)C)o2)cc1`, with 1 (inactive); and `Cc1ccc(-c2noc(CSc3nc(C)cc(C)n3)n2)cc1`, with 1 (inactive).
